Experimental data as given in PubChem BioAssay (NCI).
“And” between values parts separate entries of the source, which are not always exact repeats. Identical values can stand only once. About 79,000 compounds went through this panel and 15% of them were active in at least one assay; those are over-represented in the sample as a whole. The source made the active and inactive calls. No stated cut-off is given here; in the data, active means growth inhibition above about 70%; inactive means the rest. Where a SMILES comes first, the peptide text is derived from it. The star is where a group is joined. Boc = CC(C)(C)OC(=O)*; OBn = c1ccc(CO*)cc1

Assay: NCI Yeast Anticancer Drug Screen. Data for the cln2 rad14 strain (AID 165);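 further: 0% = growth equal to vehicle treated cultures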
Conditions: S. cerevisiae cln2 rad14 strain, hits give high values; at 50.0 µM unless noted
Procedure, shortened: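 Test compounds were added to cln2 rad14 yeast cultures; inhibition of growth was then determined by comparison with vehicle treatment.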
In the case of `Cn1c2c(c3ccccc31)CCN(CCCCN1CCN(c3ccccc3)CC1)C2=O`, the growth inhibition was 3.55% (inactive).
With `Cc1ccc(S(=O)(=O)C2OC(CO)C(O)C(O)C2O)cc1` (stereo unspecified) the growth inhibition was -21.1% (inactive).
In the case of `CC(C)CC(NC(=O)C(Cc1ccccc1)NC(=O)C(Cc1ccccc1)NC(=O)OC(C)(C)C)C(=O)OCc1ccccc1` (stereo not drawn) (Boc-Phe-Phe-Leu-OBn; configuration not given here), the growth inhibition was -7.2% (inactive).
For `CC1CC(C)OC(C(Br)CBr)O1` (stereo unspecified), the growth inhibition was 15% (inactive).
For `CCN(CC)CC(=O)Nc1ccc2c(c1)C(=O)c1ccc(NC(=O)CN(CC)CC)cc1C2=O`, the growth inhibition was 16.4% (inactive).
For `CN(C)Cc1ccccc1CC1(O)CCCC1`, the growth inhibition was -10.1% (inactive).
For `Cc1cccc(C)c1I`, the growth inhibition was -25.9% (inactive).
With `CCOCNC(=O)NCC(F)(F)C(F)(F)C(F)(F)C(F)(F)C(F)(F)C(F)(F)C(F)(F)F` the growth inhibition was -5.5% (inactive).
In the case of `O=C1OC(c2ccccc2)=N/C1=C\c1ccccc1`, the growth inhibition was -5.7% (inactive) and -23.2% (inactive).
With `CS(C)=NC(=Nc1ccccc1)c1ccccc1` the growth inhibition was -26.4% (inactive).
With `CCOC(=O)/C(=C\c1ccccc1)c1ccccc1` the growth inhibition was 7.85% (inactive).
With `CCN(CC)C(=O)c1cc(OC)c(C(=O)N(CC)CC)cc1OC` the growth inhibition was -15.2% (inactive).
With `Cc1cc2nncn2c2ccccc12` the growth inhibition was -12.3% (inactive).
For `CC1=NN(C(=O)Cc2ccccc2)C(=O)/C1=C\c1ccc(O)cc1`, the growth inhibition was -4.2% (inactive).
For `c1ccc(NN=Nc2ncnc3nc[nH]c23)cc1`, the growth inhibition was -11.8% (inactive).
With `O=C(/C=C/c1ccc(OCc2ccccc2)cc1)c1cccc([N+](=O)[O-])c1` the growth inhibition was 9.15% (inactive).
